Most compounds without a hit are left out; they make up all but 2.4% or so of the library.
GLP1R cytotox – cytotoxicity in counter-screen for GLP-1R inverse agonists | 410,000 tested, 0.13% active | Potency, µM (top dose mostly 38.3 µM), hits mostly inhibitors | HEK293 cAMP-luciferase reporter cells, luminescence, 24 h;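 further: loss of luciferase light is scored as toxicity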
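A 23 nL compound transfer followed 12 hours of cell culture at 37 deg C; exposure then lasted 24 hr. Luciferase assay detection reagent was dispensed and plates read for luminescence after a 12 min room-temperature wait.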
GLP1R inv ag – acts as inverse agonist at human GLP-1 receptor; P43220; AID 624417; 410,000 tested, 1.6% active; HEK293 GLP-1R CRE-luciferase, luminescence, 24 h; GLP-1R form is constitutively active; Potency, µM (titrated, usually from 38.3 µM), usual class: inhibitors; further: nearly all actives have a fitted effect of over 55% in size
Target sequence (P43220 whole entry, looked up): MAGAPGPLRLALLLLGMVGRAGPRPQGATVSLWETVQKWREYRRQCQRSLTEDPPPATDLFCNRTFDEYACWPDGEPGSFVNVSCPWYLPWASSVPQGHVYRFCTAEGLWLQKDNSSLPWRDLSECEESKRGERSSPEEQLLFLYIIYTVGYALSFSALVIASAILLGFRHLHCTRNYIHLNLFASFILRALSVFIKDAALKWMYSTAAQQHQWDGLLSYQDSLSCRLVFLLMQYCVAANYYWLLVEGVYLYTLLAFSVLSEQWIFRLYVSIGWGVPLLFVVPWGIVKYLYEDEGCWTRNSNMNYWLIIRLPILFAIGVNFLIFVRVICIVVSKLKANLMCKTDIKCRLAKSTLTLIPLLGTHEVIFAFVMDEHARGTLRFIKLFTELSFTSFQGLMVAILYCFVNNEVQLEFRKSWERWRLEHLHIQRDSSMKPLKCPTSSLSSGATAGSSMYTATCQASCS
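Assay principle: reduced luminescence from a cAMP-responsive reporter in HEK293 cells co-expressing a constitutively active GLP-1R. Conditions: 24 hr compound incubation, 37 deg C, 5% CO2.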
PTHR1 agonist – PTHR1 (human) receptor agonism; Potency, µM (series often up to 115 µM), usual class: activators; 410,000 tested, 0.075% active; Q03431; HEK293 GP2 PTHR1 cells, GloSensor cAMP luminescence, 1 h; further: nearly all actives have a fitted effect of over 55% in size
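HEK-293-derived GP2 cells expressing PTHR1 and a GloSensor cAMP reporter, 3,000/well, plated overnight, given luciferin plus IBMX (each 0.5 mM as added) for 1 h at 37 °C, then compound for 1 h at 37 °C. Luminescence was read after 15 min at room temperature.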
TRHR agonist – activates the human TRH receptor; TRHR cells, calcium flux fluo-8, FDSS agonist mode; activation, % at 2 µM; 360,000 tested, 0.18% active; in the data active means activation above about 30%
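In this calcium-flux screen, cells bearing human TRHR are dye-loaded with fluo-8, baselined for 10 cycles, then exposed to library compounds; positive kinetic calcium responses during the agonist phase mark hits, with TRH as control.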
TRHR enhancer – allosteric enhancers of human TRH receptor | 360,000 tested, 0.66% active | AID 493056 | TRHR cells, fluo-8 calcium fluorescence, EC20 TRH enhancement | P34981 | enhancement, % at 2 µM; in the data active means enhancement above about 30%
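Enhancer read-out: after compound pinning and an initial kinetic agonist-mode read, an EC20 of TRH (10 nM final) was injected and fluo-8 calcium signal (Ex 480/Em 530) followed at 1 s/cycle for 100 cycles in TRHR-expressing cells.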
GLP1R ag – GLP-1 receptor (human) agonism. P43220. HEK293 GLP-1R CRE-luciferase, luminescence, 4-6 h; cells express a hypersensitive GLP-1R form. Potency, µM (series often up to 45.6 µM), hits mostly activators. 380,000 tested, 0.007% active
Large screens that a line does not name were inactive; ! = not confirmed by another sample. Unless noted, the call rests on the fitted dose curve; in most records, active means well fitted curve in the direction sought with a large enough effect; inconclusive means small, poorly fitted or top-dose-only effect, or another doubt; inactive means no such curve, though single readings can be large; an effect the other way counts as inactive or inconclusive.

Cn1nnnc1SCC(=O)c1cccs1	none
CC(C)c1ccc(Nc2nc(N3CCOCC3)nc(N3CCOCC3)n2)cc1	GLP1R inv ag inconclusive (no result: TRHR agonist, TRHR enhancer)
Cc1ccc(OCc2cc(C(=O)NC(C)Cc3cnccn3)no2)cc1C (configuration not stated)	none
CCOc1ccc2noc3c2c1C(=O)c1ccccc1-3	TRHR agonist 45.9
O=C(OCC(F)(F)F)c1cccc(COc2ccc3ccccc3c2)c1	GLP1R inv ag 2.24µM
COc1cc(Cl)c(C)cc1NCC(=O)Nc1cccc(S(=O)(=O)N2CCCC2)c1	GLP1R inv ag 8.91µM
CN(C)c1ccc(C(CNC(=O)COc2ccc(Cl)cc2)N2CCOCC2)cc1 (configuration not stated)	none (no result: GLP1R ag)
CCCCCC[n+]1c(-c2ccccc2)csc1Nc1ccccc1	GLP1R inv ag 2.2µM
COc1ccc(C(=O)NCC2(c3ccccc3)CCCC2)c(OC)c1	GLP1R inv ag 3.2µM, GLP1R ag inconclusive
COc1ccc(S[C@@H](CCN2CC[C@H](NC(=O)OCc3ccccc3)CCC2=O)c2ccccc2)cc1	GLP1R inv ag 3.2µM (no result: TRHR agonist, TRHR enhancer)
CC(C)n1c(C(F)(F)F)nc2cc(C(=O)N3CCCCC3)ccc21	none
CN(C)CCNC(=O)C1CCN(Cc2cc3ccccc3n2Cc2ccccc2)CC1	GLP1R cytotox inconclusive, GLP1R inv ag inconclusive (no result: GLP1R ag)
Cc1nc(N2CCN(C(=O)c3ccco3)CC2)c(C#N)c2c1CCCC2	none
COc1ccc(C(=O)/C=C2\C(=O)Nc3ccc(Br)cc32)cc1	GLP1R cytotox inconclusive, GLP1R inv ag inconclusive (no result: TRHR agonist, TRHR enhancer)
O=C(OCc1nnc(-c2ccccc2)o1)c1ccc(-n2cnnn2)cc1	none
CC(=O)n1cc(Nc2ccccc2C(=O)O)c2ccccc21	none
O=c1c2ccccc2nc(SCCN2CCOCC2)n1CCc1ccccc1	GLP1R inv ag 10µM
Cc1nn(Cc2ccc(Cl)c(Cl)c2)c(C)c1NC(=O)c1cc(CC(C)C)on1	GLP1R inv ag 3.2µM
CCOC(=O)C(=NCCCN(C)C)NNc1ccc(Br)cc1	GLP1R cytotox inconclusive, GLP1R inv ag 4µM
CCc1ccc(CNC(=O)C(C)n2ccc3cc(S(=O)(=O)N4CCCCCC4)ccc32)cc1 (configuration not stated)	GLP1R inv ag 10µM (no result: GLP1R ag)
CC(=O)N1CCc2c(sc3c2c(=O)n(Cc2ccccc2)c(=O)n3CC(=O)Nc2ccc(C)c(F)c2)C1	none
CC1(C(=O)NS(=O)(=O)c2cccc(Cl)c2)CCN1C(=O)CC1CCCC1 (configuration not stated)	none (no result: TRHR agonist, TRHR enhancer)
COc1ccc(NC(=O)C2Cc3cc(S(=O)(=O)N4CCCCC4)ccc3N2C(C)=O)cc1Cl (configuration not stated)	GLP1R inv ag 10µM
COc1ccc(OC)c(-c2csc(NC(=O)c3ccc(F)cc3)n2)c1	GLP1R inv ag 10µM
CN(C)C=NC(=O)c1[nH]c2ccc(Cl)cc2c1-c1ccccc1	GLP1R cytotox inconclusive, GLP1R inv ag 11.2µM
Cc1cc(N2CCN(C)CC2)nc(-c2ccccc2O)n1	GLP1R inv ag 3.98µM
OCOCCCn1c(C2CCCN2c2nc(-c3ccc(F)cc3)cs2)nc2cc(Cl)c(N3CCCCC3)cc21 (configuration not stated)	GLP1R inv ag 7.94µM (no result: TRHR agonist, TRHR enhancer)
Cc1nnsc1C(=O)NNc1c(Cl)cccc1Cl	GLP1R inv ag inconclusive
Cc1ccc(S(=O)(=O)N2CCCN(C(=O)OC(C)(C)C)CC2)cc1	GLP1R inv ag inconclusive
CCc1ccc(CNC(=O)CCCn2ccc3cc(S(=O)(=O)N4CCCC4)ccc32)cc1	GLP1R inv ag 8.9µM (no result: GLP1R ag)
Cc1cc(C)c2sc(N(CCN(C)C)C(=O)c3c(F)cccc3F)nc2c1	GLP1R inv ag 7.08µM
COC(=O)c1ccc(OC(=O)CCS(=O)(=O)c2ccc(C)cc2)cc1	none
CCOC(=O)c1ccc(NC(=S)Nc2ccccn2)cc1	GLP1R cytotox 5.6µM, GLP1R inv ag inconclusive
COc1ccc(CCC(=O)N2CCc3c([nH]c4ccccc34)C2c2ccc(F)cc2)cc1 (configuration not stated)	GLP1R inv ag 10µM (no result: GLP1R ag)
S=C(Nc1ccc(Cl)c(Cl)c1)NC1CCCCC1	GLP1R cytotox 13µM
CC(C)(C)c1ccccc1NC(=O)Cn1c(=O)cnc2ccccc21	none
O=C(CNC(=O)c1ccc2c(c1)OCO2)Nc1cccc(Br)c1	GLP1R inv ag inconclusive
CC(C)c1ccc(S(=O)(=O)N2CCN(C(=O)c3cc(-c4ccccc4)n[nH]3)CC2)cc1	none
COc1cc(/C=C/C(=O)O)ccc1O	none (no result: TRHR agonist, TRHR enhancer)
Cc1ccc(-c2ccc(/C=N/NC(=O)c3ccccc3O)o2)cc1	none (no result: GLP1R cytotox, GLP1R inv ag, PTHR1 agonist, GLP1R ag)
CCOCCCNC(=O)Cn1cnc2c(cnn2-c2ccc(C)c(C)c2)c1=O	none
O=[N+]([O-])c1ccc(-n2nnnc2-c2ccccc2)cc1	TRHR enhancer 35.6
COc1ccc(CCNC(=O)CCc2ccc(OC)cc2)cc1	none
COC(=O)c1ccc(C(=O)OC)c(NC(=S)N2CCN(c3ccccc3)CC2)c1	GLP1R inv ag inconclusive
CC(C)CCc1noc(CN(C)CC2CCN(Cc3ccccc3)CC2)n1	none
Fc1ccc(-c2cn3cc(Cc4ccccc4)sc3n2)cc1	GLP1R inv ag inconclusive (no result: GLP1R ag)
CN(C)c1ccc(CN(Cc2ccco2)C(=O)c2ccco2)cc1	GLP1R inv ag 11µM
O=C(Nc1cccc(Cl)c1)OCCOC(=O)Nc1cccc(Cl)c1	GLP1R cytotox inconclusive, GLP1R inv ag 10µM (no result: TRHR agonist, TRHR enhancer)
COC(=O)c1cccc(C23CC4(C2)[C@H](CN(C)[C@@H]4c2ccccc2)C3c2ccc(C(F)(F)F)cc2)c1 (some centres not stated)	none
O=C(Nc1cccc(-c2ccc(N3CCCCC3)nn2)c1)C(F)(F)F	GLP1R inv ag inconclusive
NC1=NC(=Nc2ccc(S(=O)(=O)N3CCOCC3)cc2)c2ccccc21	none
COc1cc(CNCCN2CCOCC2)ccc1OCc1ccc(Cl)cc1Cl	GLP1R inv ag 3.16µM
COc1cc2c3c(cccc3c1)C(=O)N(CCN1CCCC1)C2=O	GLP1R inv ag 4.47µM (no result: TRHR agonist, TRHR enhancer)

Screening data (PubChem)
